Laboratory results reported in the supplement of paper PMC11732987, “Enantioselective OTUD7B fragment discovery through chemoproteomics screening and high-throughput optimisation” (Communications Chemistry, 2025).

Key:
Assay in all cases: log2 ratio of Biotin-Ahx-Ub-VS probe labelling (fragment/DMSO); higher = less target engagement (more negative = stronger competition), active = hit call of the paper (q ≤ 0.05, log2 ratio ≤ -1)
Conditions in all cases: compound concentration: 200 uM; treatment time: 3 h
USP42 = molecular target: T1, USP42 (UniProt Q9H9J4)
T1 sequence (whole entry): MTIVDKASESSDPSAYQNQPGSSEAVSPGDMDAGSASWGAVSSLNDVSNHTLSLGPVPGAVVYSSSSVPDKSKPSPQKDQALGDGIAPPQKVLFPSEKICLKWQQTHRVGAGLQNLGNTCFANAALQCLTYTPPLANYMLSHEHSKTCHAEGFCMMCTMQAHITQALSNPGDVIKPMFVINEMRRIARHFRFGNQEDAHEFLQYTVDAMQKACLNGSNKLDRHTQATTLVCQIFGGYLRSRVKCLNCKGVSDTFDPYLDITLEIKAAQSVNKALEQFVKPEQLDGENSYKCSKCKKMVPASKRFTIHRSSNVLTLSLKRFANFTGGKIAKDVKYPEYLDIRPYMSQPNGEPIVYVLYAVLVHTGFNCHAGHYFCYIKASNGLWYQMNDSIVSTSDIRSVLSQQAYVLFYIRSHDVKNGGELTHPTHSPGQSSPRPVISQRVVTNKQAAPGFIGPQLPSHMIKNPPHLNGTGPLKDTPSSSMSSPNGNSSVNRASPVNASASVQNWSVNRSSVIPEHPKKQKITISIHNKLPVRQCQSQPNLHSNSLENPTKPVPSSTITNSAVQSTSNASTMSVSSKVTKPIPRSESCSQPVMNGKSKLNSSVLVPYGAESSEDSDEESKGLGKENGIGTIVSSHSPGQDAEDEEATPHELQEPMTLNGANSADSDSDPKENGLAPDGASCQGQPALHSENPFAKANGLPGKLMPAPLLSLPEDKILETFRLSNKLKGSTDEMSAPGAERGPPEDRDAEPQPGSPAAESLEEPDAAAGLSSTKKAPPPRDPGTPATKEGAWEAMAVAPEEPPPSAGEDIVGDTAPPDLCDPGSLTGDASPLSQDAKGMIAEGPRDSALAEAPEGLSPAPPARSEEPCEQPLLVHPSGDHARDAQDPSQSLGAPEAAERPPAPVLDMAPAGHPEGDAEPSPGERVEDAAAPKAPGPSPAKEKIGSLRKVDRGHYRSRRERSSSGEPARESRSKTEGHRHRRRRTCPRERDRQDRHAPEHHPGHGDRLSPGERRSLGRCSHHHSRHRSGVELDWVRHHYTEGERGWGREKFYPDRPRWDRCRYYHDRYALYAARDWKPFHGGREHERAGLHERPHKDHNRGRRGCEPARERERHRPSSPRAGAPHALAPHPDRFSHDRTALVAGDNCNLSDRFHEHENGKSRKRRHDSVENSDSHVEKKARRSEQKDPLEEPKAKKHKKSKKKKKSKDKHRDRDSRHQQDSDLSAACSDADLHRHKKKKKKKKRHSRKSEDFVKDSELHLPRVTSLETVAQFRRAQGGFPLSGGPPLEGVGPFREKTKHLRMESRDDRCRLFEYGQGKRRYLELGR
How it was run: (§1)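 The table lists average log2 ratios of fragment over vehicle, from an unpaired t-test on global-median-normalised Spectronaut label-free quantities. Proteins with ≥2 unique peptides were used. Samples were HEK293T lysate (495 µg) treated in triplicate with fragment at 200 µM or vehicle for 3 h, then with Biotin-Ahx-Ub-VS (0.5 µM final) for 1 h, with labelled DUBs NeutrAvidin-enriched and run by diaPASEF LC-MS/MS.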

USP46 = USP46 (UniProt P62068)
USP46, sequence (P62068 whole entry): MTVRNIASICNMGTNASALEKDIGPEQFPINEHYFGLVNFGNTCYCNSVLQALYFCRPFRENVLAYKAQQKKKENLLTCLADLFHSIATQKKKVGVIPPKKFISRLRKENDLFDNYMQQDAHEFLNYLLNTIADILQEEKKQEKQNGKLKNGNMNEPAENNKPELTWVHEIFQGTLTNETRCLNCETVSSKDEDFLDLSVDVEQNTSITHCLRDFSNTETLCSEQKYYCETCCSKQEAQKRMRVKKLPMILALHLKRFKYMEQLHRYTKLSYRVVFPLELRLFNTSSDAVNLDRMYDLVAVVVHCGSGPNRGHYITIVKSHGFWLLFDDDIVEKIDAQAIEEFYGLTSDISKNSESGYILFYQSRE
How it was run: as §1

USP47 = molecular target: T2, USP47 (UniProt Q96K76)
T2 sequence (whole entry): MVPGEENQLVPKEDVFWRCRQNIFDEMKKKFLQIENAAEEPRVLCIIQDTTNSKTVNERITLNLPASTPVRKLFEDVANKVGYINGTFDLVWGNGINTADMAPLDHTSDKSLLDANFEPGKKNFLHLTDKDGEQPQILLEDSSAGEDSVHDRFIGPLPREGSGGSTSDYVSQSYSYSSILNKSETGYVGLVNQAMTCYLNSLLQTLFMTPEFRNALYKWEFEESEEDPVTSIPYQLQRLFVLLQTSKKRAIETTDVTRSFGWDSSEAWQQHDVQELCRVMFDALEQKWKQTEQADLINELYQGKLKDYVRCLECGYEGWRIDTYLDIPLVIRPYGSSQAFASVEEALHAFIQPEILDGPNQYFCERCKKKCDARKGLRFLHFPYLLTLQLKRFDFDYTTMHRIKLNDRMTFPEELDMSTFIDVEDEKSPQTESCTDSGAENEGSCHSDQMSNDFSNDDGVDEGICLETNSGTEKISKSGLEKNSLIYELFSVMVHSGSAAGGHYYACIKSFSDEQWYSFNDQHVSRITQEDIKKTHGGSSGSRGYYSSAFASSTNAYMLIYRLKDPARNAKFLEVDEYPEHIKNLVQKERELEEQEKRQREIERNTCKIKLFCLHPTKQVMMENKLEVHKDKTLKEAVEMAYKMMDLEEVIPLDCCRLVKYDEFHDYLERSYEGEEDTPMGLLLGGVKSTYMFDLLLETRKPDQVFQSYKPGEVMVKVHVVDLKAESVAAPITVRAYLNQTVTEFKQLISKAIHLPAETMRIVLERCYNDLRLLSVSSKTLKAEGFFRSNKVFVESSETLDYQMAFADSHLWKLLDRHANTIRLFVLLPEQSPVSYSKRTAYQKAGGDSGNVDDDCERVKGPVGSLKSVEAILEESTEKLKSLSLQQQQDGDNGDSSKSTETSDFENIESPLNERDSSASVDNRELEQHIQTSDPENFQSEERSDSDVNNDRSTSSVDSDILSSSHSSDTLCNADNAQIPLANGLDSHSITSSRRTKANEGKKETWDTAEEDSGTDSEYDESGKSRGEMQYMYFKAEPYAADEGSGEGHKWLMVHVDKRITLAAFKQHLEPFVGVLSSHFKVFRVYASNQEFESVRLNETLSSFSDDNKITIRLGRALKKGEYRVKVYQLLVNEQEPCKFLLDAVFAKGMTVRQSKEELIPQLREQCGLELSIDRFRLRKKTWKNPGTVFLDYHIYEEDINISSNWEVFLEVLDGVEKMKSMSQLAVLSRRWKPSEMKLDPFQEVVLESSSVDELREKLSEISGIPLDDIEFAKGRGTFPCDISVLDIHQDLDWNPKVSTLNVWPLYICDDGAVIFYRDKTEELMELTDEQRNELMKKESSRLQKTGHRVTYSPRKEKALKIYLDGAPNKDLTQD
How it was run: as §1

USP48 = molecular target: T3, USP48 (UniProt Q86UV5)
T3 sequence (whole entry): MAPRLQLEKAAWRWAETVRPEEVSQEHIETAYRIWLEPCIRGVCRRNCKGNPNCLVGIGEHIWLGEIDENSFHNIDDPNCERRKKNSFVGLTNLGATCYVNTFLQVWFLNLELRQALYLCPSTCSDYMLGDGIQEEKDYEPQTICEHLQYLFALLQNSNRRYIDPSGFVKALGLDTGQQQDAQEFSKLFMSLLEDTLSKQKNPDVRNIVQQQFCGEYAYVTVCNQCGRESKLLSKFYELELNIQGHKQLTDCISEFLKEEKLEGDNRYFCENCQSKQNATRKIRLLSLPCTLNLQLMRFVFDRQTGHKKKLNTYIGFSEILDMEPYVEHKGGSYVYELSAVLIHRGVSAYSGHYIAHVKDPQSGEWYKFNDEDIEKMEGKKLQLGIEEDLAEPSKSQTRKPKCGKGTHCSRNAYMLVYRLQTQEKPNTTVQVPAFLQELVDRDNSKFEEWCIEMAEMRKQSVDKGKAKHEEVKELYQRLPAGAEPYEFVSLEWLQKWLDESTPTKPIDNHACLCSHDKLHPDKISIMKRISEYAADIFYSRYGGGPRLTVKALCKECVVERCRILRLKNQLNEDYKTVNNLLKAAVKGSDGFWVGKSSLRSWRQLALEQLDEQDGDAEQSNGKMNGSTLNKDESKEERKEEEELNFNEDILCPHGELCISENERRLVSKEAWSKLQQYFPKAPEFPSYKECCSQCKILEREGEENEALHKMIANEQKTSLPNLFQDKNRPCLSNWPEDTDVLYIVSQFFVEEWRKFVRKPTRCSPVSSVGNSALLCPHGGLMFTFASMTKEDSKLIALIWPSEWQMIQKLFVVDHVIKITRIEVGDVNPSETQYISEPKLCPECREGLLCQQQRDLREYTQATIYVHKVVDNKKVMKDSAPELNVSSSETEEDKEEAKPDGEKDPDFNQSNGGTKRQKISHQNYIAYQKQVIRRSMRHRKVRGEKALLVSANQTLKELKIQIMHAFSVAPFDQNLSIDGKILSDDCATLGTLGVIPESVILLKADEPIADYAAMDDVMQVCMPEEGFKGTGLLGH
How it was run: as §1

USP5 = molecular target: T4, USP5 (UniProt P45974)
T4 sequence (whole entry): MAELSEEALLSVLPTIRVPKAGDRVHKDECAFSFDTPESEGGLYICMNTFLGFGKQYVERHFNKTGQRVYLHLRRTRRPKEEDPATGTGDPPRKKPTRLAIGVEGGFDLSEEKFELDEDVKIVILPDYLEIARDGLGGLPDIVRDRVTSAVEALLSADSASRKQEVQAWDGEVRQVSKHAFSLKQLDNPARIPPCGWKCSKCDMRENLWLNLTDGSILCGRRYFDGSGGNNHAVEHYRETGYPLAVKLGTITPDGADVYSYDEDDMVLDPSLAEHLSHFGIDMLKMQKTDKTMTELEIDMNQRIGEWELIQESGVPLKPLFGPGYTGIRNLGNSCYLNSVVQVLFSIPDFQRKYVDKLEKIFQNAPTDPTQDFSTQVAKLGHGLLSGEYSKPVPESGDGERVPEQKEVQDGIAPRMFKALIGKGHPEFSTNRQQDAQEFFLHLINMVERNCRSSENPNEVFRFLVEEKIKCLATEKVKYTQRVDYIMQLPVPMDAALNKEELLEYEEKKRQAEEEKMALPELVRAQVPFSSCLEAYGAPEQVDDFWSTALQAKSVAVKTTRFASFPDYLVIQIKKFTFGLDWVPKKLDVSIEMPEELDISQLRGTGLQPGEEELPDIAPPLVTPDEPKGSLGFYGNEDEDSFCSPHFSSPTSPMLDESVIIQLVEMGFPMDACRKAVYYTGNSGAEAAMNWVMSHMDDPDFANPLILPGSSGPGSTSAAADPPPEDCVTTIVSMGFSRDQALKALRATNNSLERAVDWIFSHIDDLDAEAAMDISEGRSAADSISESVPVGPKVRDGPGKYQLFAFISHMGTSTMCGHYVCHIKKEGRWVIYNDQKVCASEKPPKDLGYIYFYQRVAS
How it was run: as §1

USP54 = USP54 (UniProt Q70EL1)
USP54, sequence (Q70EL1 whole entry): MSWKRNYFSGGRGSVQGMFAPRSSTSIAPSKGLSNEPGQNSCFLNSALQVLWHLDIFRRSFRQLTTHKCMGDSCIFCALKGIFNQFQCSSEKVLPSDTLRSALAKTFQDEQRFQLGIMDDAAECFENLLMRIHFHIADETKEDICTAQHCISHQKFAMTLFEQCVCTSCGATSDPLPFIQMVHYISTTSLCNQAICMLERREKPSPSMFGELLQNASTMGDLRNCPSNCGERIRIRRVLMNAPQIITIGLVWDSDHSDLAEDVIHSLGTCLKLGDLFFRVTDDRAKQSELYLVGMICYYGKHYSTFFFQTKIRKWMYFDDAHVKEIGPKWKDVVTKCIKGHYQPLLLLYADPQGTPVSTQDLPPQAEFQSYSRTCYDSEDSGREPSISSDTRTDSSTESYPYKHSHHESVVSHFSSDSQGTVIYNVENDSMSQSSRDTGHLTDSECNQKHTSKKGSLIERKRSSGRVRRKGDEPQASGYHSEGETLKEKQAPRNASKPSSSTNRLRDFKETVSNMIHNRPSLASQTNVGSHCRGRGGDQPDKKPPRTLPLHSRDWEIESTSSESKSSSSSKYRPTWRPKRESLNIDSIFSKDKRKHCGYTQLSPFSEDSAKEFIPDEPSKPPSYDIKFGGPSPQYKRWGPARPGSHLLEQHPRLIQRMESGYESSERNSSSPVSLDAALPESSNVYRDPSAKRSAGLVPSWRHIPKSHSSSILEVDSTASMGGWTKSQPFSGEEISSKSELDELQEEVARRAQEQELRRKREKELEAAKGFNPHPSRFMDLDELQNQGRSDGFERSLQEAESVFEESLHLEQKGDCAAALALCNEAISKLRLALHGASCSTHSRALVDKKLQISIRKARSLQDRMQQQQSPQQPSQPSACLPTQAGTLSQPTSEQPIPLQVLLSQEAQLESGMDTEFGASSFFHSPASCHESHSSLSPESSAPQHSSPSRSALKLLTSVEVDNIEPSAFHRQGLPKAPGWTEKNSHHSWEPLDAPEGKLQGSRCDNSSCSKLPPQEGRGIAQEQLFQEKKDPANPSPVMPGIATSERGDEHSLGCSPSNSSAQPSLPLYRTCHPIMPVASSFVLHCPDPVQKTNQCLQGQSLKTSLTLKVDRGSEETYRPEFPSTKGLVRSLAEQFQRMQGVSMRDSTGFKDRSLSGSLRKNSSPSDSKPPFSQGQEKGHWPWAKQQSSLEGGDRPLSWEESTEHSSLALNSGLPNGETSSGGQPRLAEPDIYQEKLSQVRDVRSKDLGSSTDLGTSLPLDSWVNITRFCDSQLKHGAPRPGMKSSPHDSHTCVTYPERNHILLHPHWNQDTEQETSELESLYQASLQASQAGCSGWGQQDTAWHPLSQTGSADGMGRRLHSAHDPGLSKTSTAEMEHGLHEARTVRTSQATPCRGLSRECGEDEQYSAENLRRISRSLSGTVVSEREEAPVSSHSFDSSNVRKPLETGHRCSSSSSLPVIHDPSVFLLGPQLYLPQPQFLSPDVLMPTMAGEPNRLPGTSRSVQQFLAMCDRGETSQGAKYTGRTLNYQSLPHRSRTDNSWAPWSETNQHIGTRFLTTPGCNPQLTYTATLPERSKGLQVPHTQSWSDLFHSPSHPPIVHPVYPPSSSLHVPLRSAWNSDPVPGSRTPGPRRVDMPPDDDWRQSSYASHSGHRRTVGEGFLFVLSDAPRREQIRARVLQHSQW
How it was run: as §1

USP7 = USP7 (UniProt Q93009)
USP7, sequence (Q93009 whole entry, looked up): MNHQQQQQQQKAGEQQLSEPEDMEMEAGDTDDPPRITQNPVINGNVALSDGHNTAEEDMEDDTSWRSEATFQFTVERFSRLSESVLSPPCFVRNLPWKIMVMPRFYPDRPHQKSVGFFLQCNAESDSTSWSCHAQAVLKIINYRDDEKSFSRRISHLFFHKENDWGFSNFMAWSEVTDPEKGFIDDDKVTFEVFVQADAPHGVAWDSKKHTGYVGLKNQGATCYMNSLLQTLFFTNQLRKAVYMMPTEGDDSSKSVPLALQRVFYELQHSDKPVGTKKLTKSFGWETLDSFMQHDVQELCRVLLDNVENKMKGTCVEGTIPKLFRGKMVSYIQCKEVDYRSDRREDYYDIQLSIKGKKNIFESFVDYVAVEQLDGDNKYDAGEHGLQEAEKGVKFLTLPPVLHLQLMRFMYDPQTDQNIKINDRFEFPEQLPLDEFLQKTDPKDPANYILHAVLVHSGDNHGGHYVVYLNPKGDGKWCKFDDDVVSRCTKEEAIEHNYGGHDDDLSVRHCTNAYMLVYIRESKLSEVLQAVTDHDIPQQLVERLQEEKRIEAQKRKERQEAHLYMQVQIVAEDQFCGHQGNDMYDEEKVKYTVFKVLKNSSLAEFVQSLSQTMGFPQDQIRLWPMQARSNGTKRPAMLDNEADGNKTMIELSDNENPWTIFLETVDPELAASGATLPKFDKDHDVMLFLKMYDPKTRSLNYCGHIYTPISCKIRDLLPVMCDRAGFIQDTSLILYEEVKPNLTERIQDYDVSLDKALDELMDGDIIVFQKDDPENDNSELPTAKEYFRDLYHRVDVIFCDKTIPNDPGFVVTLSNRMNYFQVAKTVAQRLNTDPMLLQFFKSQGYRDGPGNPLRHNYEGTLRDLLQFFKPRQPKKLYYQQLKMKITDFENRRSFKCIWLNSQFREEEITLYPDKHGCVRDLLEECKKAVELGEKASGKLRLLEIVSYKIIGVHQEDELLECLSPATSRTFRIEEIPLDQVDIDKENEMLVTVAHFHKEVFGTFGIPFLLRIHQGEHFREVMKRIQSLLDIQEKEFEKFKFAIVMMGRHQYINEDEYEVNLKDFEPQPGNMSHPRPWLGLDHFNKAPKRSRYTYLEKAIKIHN
How it was run: as §1

USP8 = molecular target: T5, USP8 (UniProt P40818)
T5 sequence (whole entry): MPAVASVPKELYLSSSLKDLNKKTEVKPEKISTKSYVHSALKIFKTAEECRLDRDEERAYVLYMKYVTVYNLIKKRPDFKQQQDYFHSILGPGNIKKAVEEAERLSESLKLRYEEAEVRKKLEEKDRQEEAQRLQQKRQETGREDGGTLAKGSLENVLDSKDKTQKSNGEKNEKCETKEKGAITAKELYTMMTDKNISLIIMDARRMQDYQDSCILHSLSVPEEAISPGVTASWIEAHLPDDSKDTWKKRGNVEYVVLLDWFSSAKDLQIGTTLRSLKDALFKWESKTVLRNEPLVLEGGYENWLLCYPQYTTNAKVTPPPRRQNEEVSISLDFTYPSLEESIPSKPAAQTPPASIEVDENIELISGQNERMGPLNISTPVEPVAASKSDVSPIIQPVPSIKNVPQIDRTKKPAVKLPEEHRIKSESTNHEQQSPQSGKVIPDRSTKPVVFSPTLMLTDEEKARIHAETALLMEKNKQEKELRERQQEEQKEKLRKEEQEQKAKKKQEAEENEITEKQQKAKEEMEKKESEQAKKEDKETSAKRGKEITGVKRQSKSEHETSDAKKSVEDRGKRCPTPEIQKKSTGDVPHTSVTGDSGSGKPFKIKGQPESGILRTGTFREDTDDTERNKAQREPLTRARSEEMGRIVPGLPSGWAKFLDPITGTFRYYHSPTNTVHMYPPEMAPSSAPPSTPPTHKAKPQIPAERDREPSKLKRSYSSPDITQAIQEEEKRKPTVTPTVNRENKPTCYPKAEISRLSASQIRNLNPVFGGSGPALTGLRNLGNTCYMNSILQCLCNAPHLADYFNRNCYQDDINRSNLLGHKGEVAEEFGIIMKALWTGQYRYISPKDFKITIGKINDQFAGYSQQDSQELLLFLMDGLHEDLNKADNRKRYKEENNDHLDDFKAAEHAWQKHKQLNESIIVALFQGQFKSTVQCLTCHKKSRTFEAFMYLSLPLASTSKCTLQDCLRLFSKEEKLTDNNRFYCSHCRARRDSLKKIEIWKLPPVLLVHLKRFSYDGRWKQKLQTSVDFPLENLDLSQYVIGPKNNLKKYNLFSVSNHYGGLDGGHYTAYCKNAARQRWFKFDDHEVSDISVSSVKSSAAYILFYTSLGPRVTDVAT
How it was run: as §1

USP9X = USP9X (UniProt Q93008)
How it was run: as §1

UniProt O00487 = molecular target: UniProt O00487
UniProt O00487, sequence (O00487 whole entry): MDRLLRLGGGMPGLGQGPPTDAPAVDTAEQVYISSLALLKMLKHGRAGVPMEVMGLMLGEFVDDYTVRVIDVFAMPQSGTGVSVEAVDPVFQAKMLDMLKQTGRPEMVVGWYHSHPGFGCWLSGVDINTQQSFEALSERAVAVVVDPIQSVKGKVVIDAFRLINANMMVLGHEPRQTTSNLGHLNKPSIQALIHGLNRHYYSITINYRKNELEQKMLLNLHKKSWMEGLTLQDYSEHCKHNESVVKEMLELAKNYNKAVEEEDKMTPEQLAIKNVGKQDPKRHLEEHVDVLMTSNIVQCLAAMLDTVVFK
How it was run: as §1

Measured: log2 ratio of Biotin-Ahx-Ub-VS probe labelling

O=C(CCl)N1CCN(C(=O)N2CCCCC2)CC1
active: USP5 -1.13 | USP7 -1.12 | USP9X -1.11
inactive: USP42 0.232 | USP46 -0.637 | USP47 -0.616 | USP48 -0.949 | USP54 0.892 | USP8 -0.843 | UniProt O00487 -0.0311
